# Data taken from PubChem BioAssay.
# For some of these results: Entries with a potency or affinity are not part of this list. Active and inactive are the calls of the source.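 How the source made its calls, unless noted: active means primary screen activator hit with a dose response curve and TRPC4 channel activation at any tested dose; inactive means no activation, no dose response, or not a primary hit.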
# Tests used:
# [1] = test system: TRPC4 beta (transient receptor potential cation channel C4), mouse; test: TRPC4 cation channel opening, retest – cell-based, Fluo4 calcium, HEK293 TRPC4beta/mu-opioid, duplicates, 10 µM, confirmation (AID 2426;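 active means fluorescence ratio normalized to control raised more than 50% in primary screen plus both repeat runs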); settings: Fluo4 calcium fluorescence, at 10 µM; stronger effect = higher value
# [2] = test system: transient receptor potential cation channel C4 beta (TRPC4), mouse; test: TRPC4 cation channel opening, second retest – cell-based, second round, Fluo4, HEK293 TRPC4beta/mu-opioid, 1 µM, confirmation (AID 2461;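 active means primary screen active and over 50% activation in each of two duplicate runs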); settings: Fluo4 calcium fluorescence, at 1 µM; stronger effect = higher value
# [3] = test system: TRPC4 (transient receptor potential cation channel C4 beta), mouse; test: potentiation of DAMGO EC20 TRPC4 response – cell-based, second round, Fluo-4, HEK293 TRPC4beta/mu-opioid, 1 µM, confirmation (AID 2554;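 active means primary screen hit whose fluorescence ratio, in both repeats, exceeds the weak agonist control mean by 3 SD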); settings: DAMGO EC20, Fluo-4 calcium flux, at 1 µM; stronger effect = higher value
# [4] = test system: TRPC4 beta (transient receptor potential cation channel C4), mouse; test: potentiation of DAMGO EC20 TRPC4 response – cell-based, Fluo-4, HEK293 TRPC4beta/mu-opioid, confirmation (AID 2555;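 active means primary screen hit whose calcium fluorescence ratio, in both repeats, exceeds the weak agonist control mean by 3 SD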); settings: DAMGO EC20, Fluo-4 calcium flux, at 10 µM; stronger effect = higher value
# [5] = biological target: Short transient receptor potential channel 4 (Mus musculus) (UniProt Q9QUQ5); test: blockers of DAMGO-evoked TRPC4 calcium flux – cell-based, Fluo4, HEK293 TRPC4beta/mu-opioid, confirmation (AID 2636;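 active means calcium signal cut by more than 3 SD below the full-agonist control yet still positive, in both repeats and the earlier primary screen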); settings: at 10 µM; stronger effect = higher value
# [6] = biological target: Short transient receptor potential channel 4 (Mus musculus) (UniProt Q9QUQ5); test: blockers of DAMGO-evoked TRPC4 calcium flux – cell-based, second round, Fluo4, HEK293 TRPC4beta/mu-opioid, 1 µM, confirmation (AID 2637;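 active means calcium signal ratio cut to more than 3 SD under the fully stimulated control mean yet still positive, in both repeats and the primary screen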); settings: at 1 µM; stronger effect = higher value
# [7] = biological target: Short transient receptor potential channel 4 (Mus musculus) (UniProt Q9QUQ5); test: calcium entry via TRPC4 opening agents – cell-based, HEK293 TRPC4/mu-opioid, Fluo-4 calcium, dose response (AID 434937)
# [8] = biological target: Short transient receptor potential channel 4 (Mus musculus) (UniProt Q9QUQ5); test: potentiation of DAMGO-evoked TRPC4 calcium signal – cell-based, HEK293 TRPC4/mu-opioid, Fluo-4 calcium, EC20 DAMGO, dose response (AID 434941;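 active means earlier screen potentiator hit that boosts the TRPC4 ion channel at some dose, with a dose response; inactive means no potentiation, no dose response, or not a prior hit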;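 further: calcium entry triggered by an EC20 dose of DAMGO at the co-expressed mu-opioid receptor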)
# [9] = biological target: Short transient receptor potential channel 4 (Mus musculus) (UniProt Q9QUQ5); test: block of DAMGO-driven TRPC4 calcium entry – cell-based, HEK293 TRPC4/mu-opioid, Fluo-4 calcium, dose response (AID 434942;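 active means primary screen inhibitor hit that blocks the TRPC4 channel at some tested dose, yielding a dose curve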)
# [10] = biological target: Short transient receptor potential channel 6 (Mus musculus) (UniProt Q61143); test: TRPC6 blockade by TRPC4 inhibitor hits – cell-based, HEK293, membrane potential dye, duplicate, selectivity assay for TRPC4 inhibitor project, confirmation (AID 434948;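 active means active in primary screen and both duplicates, each dropping signal beyond three positive-control SD with fluorescence still positive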); settings: HEK293 TRPC6, membrane potential dye fluorescence, at 10 µM, stimulated with maximal-effect acetylcholine; stronger effect = higher value
# [11] = biological target: Short transient receptor potential channel 6 (Mus musculus) (UniProt Q61143); test: TRPC6 opening by TRPC4 activator hits – cell-based, HEK293, membrane potential dye, duplicate, selectivity assay for TRPC4 activator project, confirmation (AID 434950;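 active means membrane potential signal rise above negative control mean plus 3 SD in both duplicates, also active in the earlier TRPC4 screen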); settings: HEK293 TRPC6, membrane potential fluorescence, at 10 µM; activation: stronger effect = higher value; outcome: activation
# [12] = biological target: Short transient receptor potential channel 6 (Mus musculus) (UniProt Q61143); test: positive modulators of mouse TRPC6 channel – HEK293 cells, membrane potential dye, duplicate, selectivity assay for TRPC4 potentiator project, confirmation (AID 434952;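 active means compound raising the membrane signal above positive-control mean plus 3 SD in both repeats, and a primary screen hit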); settings: HEK293 TRPC6, membrane potential dye fluorescence, at 10 µM, maximal acetylcholine added after compound; stronger effect = higher value
# [13] = biological target: Short transient receptor potential channel 4 (Mus musculus) (UniProt Q9QUQ5); test: calcium flux activators in TRPC4/5HT1a cells, counter-screen for TRPC4 activator project, cell-based, second counter screen, HEK293 TRPC4/5HT1a, Fluo-4 (AID 434977;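 active means calcium signal rise above buffer-control mean plus 5 SD in both duplicates, and also a hit in the primary screen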); settings: Fluo-4 calcium flux, at 10 µM; stronger effect = higher value
# [14] = serotonin-gated TRPC4 signal block – cell-based, second counter screen, HEK293 TRPC4/5HT1a, Fluo-4, counter-screen for TRPC4 inhibitor project, confirmation (AID 434978;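 active means primary screen active whose calcium signal fell more than 3 SD beyond the full-serotonin control mean in both duplicate plates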;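 further: serotonin given first at submaximal then at maximal dose after compound preincubation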); settings: Fluo-4 calcium flux, at 10 µM, serotonin added to trigger calcium flux; stronger effect = higher value
# [15] = test system: TRPC4 (mouse), co-expressed with 5HT1a in HEK293; test: enhancement of serotonin-evoked TRPC4 response – cell-based, second counter screen, HEK293 TRPC4/5HT1a, Fluo-4, counter-screen for TRPC4 potentiator project, confirmation (AID 434979;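 active means signal rise over 3 SD above mean of control wells given weak agonist, in both repeats and first screen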); settings: Fluo-4 calcium flux, at 10 µM, serotonin added at its EC20 dose; stronger effect = higher value
# [16] = nonspecific calcium rise without TRPC4 – cell-based, HEK293 mu-opioid receptor line, counter-screen for TRPC4 activator project, confirmation (AID 449723;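 active means hit in primary screen, with calcium signal over 5 SD above buffer well mean in both duplicates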;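 further: counter screen cells carry the mu-opioid receptor alone and lack TRPC4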); settings: HEK293 mu-opioid cells, Fluo-4 calcium fluorescence, at 10 µM; stronger effect = higher value
# [17] = nonspecific potentiation of DAMGO calcium response – cell-based, HEK293 mu-opioid receptor line, counter-screen for TRPC4 allosteric potentiator project, confirmation (AID 449724;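 active means calcium signal rise more than 3 SD above the low-dose agonist control mean, in both duplicate plates and the primary screen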); settings: HEK293 mu-opioid receptor cells, Fluo-4 calcium flux, at 10 µM, compound added before EC20 DAMGO stimulus; stronger effect = higher value
# Chain of Short transient receptor potential channel 4 (Mus musculus) (Q9QUQ5 whole entry, looked up): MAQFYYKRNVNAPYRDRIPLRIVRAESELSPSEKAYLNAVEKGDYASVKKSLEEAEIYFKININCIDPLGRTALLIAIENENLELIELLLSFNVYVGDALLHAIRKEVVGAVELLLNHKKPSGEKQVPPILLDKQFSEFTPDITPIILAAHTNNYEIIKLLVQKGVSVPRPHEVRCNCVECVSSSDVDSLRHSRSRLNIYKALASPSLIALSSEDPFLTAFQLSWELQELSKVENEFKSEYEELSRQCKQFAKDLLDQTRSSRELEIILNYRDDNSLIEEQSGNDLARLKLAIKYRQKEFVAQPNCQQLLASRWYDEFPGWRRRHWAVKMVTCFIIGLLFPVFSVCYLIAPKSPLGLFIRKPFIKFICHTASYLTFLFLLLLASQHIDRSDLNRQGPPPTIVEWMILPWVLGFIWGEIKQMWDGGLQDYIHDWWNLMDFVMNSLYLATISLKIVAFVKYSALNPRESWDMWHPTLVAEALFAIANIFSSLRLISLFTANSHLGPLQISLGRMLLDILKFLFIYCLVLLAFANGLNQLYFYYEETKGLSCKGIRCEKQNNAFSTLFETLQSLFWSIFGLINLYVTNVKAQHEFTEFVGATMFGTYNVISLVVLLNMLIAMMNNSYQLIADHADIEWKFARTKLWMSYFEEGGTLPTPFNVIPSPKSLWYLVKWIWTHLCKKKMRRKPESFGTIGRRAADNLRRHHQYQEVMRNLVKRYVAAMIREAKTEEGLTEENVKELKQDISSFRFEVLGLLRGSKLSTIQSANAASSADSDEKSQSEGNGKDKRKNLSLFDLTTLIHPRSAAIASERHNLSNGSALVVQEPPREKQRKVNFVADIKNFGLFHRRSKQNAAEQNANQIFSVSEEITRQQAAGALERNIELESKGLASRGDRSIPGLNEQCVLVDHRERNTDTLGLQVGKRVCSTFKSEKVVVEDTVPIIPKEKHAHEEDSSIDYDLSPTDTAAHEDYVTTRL
# Chain of Short transient receptor potential channel 6 (Mus musculus) (Q61143 whole entry, looked up): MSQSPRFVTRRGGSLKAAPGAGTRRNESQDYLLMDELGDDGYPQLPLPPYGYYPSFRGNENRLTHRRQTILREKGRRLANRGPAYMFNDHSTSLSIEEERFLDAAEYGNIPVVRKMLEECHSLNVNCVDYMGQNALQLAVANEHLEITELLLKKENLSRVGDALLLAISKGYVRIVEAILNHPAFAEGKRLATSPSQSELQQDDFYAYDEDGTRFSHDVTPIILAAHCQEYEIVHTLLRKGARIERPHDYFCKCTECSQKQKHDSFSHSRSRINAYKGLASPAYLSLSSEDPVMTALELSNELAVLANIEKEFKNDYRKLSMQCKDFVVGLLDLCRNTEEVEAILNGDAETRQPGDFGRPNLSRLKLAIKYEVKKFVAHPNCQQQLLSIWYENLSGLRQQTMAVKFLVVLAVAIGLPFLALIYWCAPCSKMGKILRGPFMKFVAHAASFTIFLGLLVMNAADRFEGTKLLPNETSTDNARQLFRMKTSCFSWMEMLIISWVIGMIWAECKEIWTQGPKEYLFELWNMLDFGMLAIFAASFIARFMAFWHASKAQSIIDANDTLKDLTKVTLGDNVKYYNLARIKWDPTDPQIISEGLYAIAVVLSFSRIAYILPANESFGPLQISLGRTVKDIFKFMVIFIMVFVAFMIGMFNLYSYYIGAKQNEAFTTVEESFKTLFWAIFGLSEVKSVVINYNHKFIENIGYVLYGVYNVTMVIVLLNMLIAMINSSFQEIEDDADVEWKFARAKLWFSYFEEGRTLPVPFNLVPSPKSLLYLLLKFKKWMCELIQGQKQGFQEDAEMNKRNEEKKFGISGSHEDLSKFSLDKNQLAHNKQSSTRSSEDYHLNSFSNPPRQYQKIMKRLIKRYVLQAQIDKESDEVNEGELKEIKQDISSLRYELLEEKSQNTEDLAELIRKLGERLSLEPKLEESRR
Compound,outcome [1],outcome [2],outcome [3],outcome [4],outcome [5],outcome [6],outcome [7],outcome [8],outcome [9],outcome [10],outcome [11],outcome [12],outcome [13],outcome [14],outcome [15],outcome [16],outcome [17],potentiation [4],potentiation [15],potentiation [3]
CCN1CCN(c2ccc(NC(=O)CCc3c(C)nc4c(-c5ccc(F)cc5)c(C)nn4c3C)cc2)CC1,inactive,inactive,inactive,inactive,inactive,inactive,inactive,inactive,inactive,inactive,inactive,inactive,inactive,inactive,inactive,inactive,inactive,,,
CC(=O)Nc1nc2ccc(S(=O)(=O)N3CCCCC3)cc2s1,inactive,inactive,inactive,inactive,inactive,inactive,inactive,inactive,inactive,inactive,inactive,inactive,inactive,inactive,inactive,inactive,inactive,,,
CCOc1cc(/C=C(\C#N)C(=O)Nc2cccc(C(=O)O)c2)cc(Br)c1OC(=O)c1ccc(OC)cc1,inactive,inactive,inactive,,inactive,inactive,inactive,inactive,inactive,inactive,inactive,inactive,inactive,inactive,,inactive,inactive,28% (active),16.7% (active),
Cc1ccc(C(=O)c2no[n+]([O-])c2C(=O)c2ccc(C)cc2)cc1,inactive,inactive,,,inactive,inactive,inactive,inactive,inactive,inactive,inactive,inactive,inactive,inactive,,inactive,inactive,89% (active),59.9% (active),23% (active)
CCCSc1nc(C)cc(C)c1S(=O)(=O)c1ccccc1C,inactive,inactive,inactive,inactive,inactive,inactive,inactive,inactive,inactive,inactive,inactive,inactive,inactive,inactive,inactive,inactive,inactive,,,
CC(=O)N1CC(c2ccccc2)C(c2ccc(Cl)cc2)=N1 (stereo not drawn),inactive,inactive,inactive,inactive,inactive,inactive,inactive,inactive,inactive,inactive,inactive,inactive,inactive,inactive,inactive,inactive,inactive,,,
CC(C)c1nc2ccc(Br)cn2c1NC1CCCC1,inactive,inactive,inactive,inactive,inactive,inactive,inactive,inactive,inactive,inactive,inactive,inactive,inactive,inactive,inactive,inactive,inactive,,,
O=C(CC1C(=O)NCCN1C(=O)Nc1ccccc1)Nc1cc(Cl)cc(Cl)c1 (stereo not drawn),inactive,inactive,inactive,,inactive,inactive,inactive,inactive,inactive,inactive,inactive,inactive,inactive,inactive,,inactive,inactive,15% (active),21.1% (active),
CC(C)(C)c1ccc(-c2nc3cc(N)ccc3o2)cc1,inactive,inactive,inactive,inactive,inactive,inactive,inactive,inactive,inactive,inactive,inactive,inactive,inactive,inactive,inactive,inactive,inactive,,,
C=CCn1c(=N)n(CC(O)COc2ccccc2OC)c2ccccc21 (stereo not drawn),inactive,inactive,inactive,inactive,inactive,inactive,inactive,inactive,inactive,inactive,inactive,inactive,inactive,inactive,inactive,inactive,inactive,,,
CN(CCNS(=O)(=O)c1ccc2c(c1)oc(=O)n2C)Cc1ccccc1,inactive,inactive,inactive,,inactive,inactive,inactive,inactive,inactive,inactive,inactive,inactive,inactive,inactive,,inactive,inactive,8% (active),13.7% (active),
Cc1cccn2c(=O)c3cc(C(=O)N(C)C)n(C)c3nc12,inactive,inactive,inactive,,inactive,inactive,inactive,inactive,inactive,inactive,inactive,inactive,inactive,inactive,,inactive,inactive,29% (active),37.3% (active),
Cc1ccc(S(=O)(=O)N2CCC(C(=O)OCC(=O)N(C)CC(=O)Nc3ccc(F)cc3)CC2)cc1C,inactive,inactive,inactive,inactive,inactive,inactive,inactive,inactive,inactive,inactive,inactive,inactive,inactive,inactive,inactive,inactive,inactive,,,
C1CCN(c2nc(N3CCCCC3)nc(N3CCNCC3)n2)CC1,inactive,inactive,inactive,inactive,inactive,inactive,inactive,inactive,inactive,inactive,inactive,inactive,inactive,inactive,,inactive,inactive,,8.18% (active),
